Common to all, as to test: NCI-60 one-dose screen, 48 h (100 = growth as untreated, 0 = no growth, -100 = all killed)
One assay concerns RPMI-8226 leukemia. Conditions: 10 µM unless noted.
For the next assay, the system named is OVCAR-8 ovarian. The settings on record: 10 µM unless noted.
The subject of a further assay is OVCAR-5 ovarian. The settings on record: 10 µM unless noted.
For another assay, the system named is OVCAR-4 ovarian. Conditions: 10 µM unless noted.
A further assay deals with SK-OV-3 ovarian. The settings on record: 10 µM unless noted.
A further assay concerns IGROV1 ovarian. Conditions: 10 µM unless noted.
The next assay has as its system OVCAR-3 ovarian. Conditions: 10 µM unless noted.
The next assay concerns HS 578T breast. The settings on record: 10 µM unless noted.
The test system of the next assay is NCI/ADR-RES ovarian. The settings on record: 10 µM unless noted.
For the next assay, the system named is T-47D breast. The settings on record: 10 µM unless noted.
The next assay deals with BT-549 breast. Conditions: 10 µM unless noted.
The next assay relates to MDA-MB-435 melanoma. The settings on record: 10 µM unless noted.
A further assay relates to MCF7 breast.
For the next assay, the system named is HCT-116 colon. Conditions: 10 µM unless noted.
The test system of the next assay is HCC-2998 colon. Conditions: 10 µM unless noted.
A further assay deals with KM12 colon. The settings on record: 10 µM unless noted.
In the next assay the test system is SW-620 colon. Conditions: 10 µM unless noted.

The structures appear in SMILES notation. Where “and” joins values, the source holds several entries; their conditions need not be identical. Identical values can stand only once. This is part of a sample that, as a whole, favours compounds with a hit. Of some 83,000 tested, about 20% had one in any assay.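 The endpoint reported here, percent growth, reads 100 for growth as untreated, 0 for no net growth and -100 for all cells dead.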 Unmarked numbers belong to inactive results. Calls of active or inactive are those of the source. Rule for the calls: active = growth percent below 10; inactive = the rest.

As to `CC(C)(C)OC(=O)NCCc1ccc(N)cc1`, the growth in the assay with RPMI-8226 leukemia is 91.4%; in the assay on OVCAR-8 ovarian it was 104%; with OVCAR-5 ovarian it was 111%; in the assay on OVCAR-4 ovarian it was 98.8%; in the assay on SK-OV-3 ovarian, 101%; in the assay with IGROV1 ovarian, 104%. Also, the growth was 106% in the assay with OVCAR-3 ovarian; 96% in the assay on HS 578T breast; 99.2% with NCI/ADR-RES ovarian; 94.8% with T-47D breast; 98.1% in the assay on BT-549 breast; 101% in the assay with MDA-MB-435 melanoma. Also, the growth in the assay on MCF7 breast (10 µM unless noted) was 99.2%; in the assay with HCT-116 colon, 112%; with HCC-2998 colon, 107%; in the assay with KM12 colon it was 107%.

For the compound `N#CC(=S)Nc1ccc(Cl)c(Cl)c1`, the growth with RPMI-8226 leukemia was 19.7%; in the assay on OVCAR-8 ovarian, 10.1%; in the assay with OVCAR-5 ovarian, 11%; in the assay with OVCAR-4 ovarian, 22.6%; in the assay with SK-OV-3 ovarian, 7.19% (active); with IGROV1 ovarian it was 19.5%. For the same compound, the growth is 7.39% (active) with OVCAR-3 ovarian; -7.34% (active) in the assay on HS 578T breast; 7.44% (active) in the assay on NCI/ADR-RES ovarian; 13.2% in the assay on T-47D breast; -4.25% (active) in the assay with BT-549 breast; 6.5% (active) in the assay with MDA-MB-435 melanoma. The growth in the assay on SW-620 colon is 19.6%; in the assay with MCF7 breast (10 µM), 5.23% (active); in the assay on MCF7 breast (100 µM) it was -23.4% (active) and -100% (active); in the assay on HCT-116 colon, 4.91% (active); in the assay on HCC-2998 colon it was 20.2%; with KM12 colon, 2.62% (active).

On to `O=C1C=CC(=O)N1Cc1ccco1`, for which the growth in the assay on OVCAR-8 ovarian is 85.6%; in the assay with OVCAR-5 ovarian, 62.1%; in the assay with OVCAR-4 ovarian, 106%; with SK-OV-3 ovarian it was 94.2%; in the assay on IGROV1 ovarian, 69.7%; in the assay with OVCAR-3 ovarian, 113%. Besides, the growth with HS 578T breast was 117%; with NCI/ADR-RES ovarian, 76.6%; in the assay with T-47D breast, 91.7%; with BT-549 breast it was 100%; in the assay with MDA-MB-435 melanoma it was 95.8%; in the assay with SW-620 colon it was 58.4%. Further, the growth with MCF7 breast (10 µM unless noted) was 62%; with HCT-116 colon it was 52.5%; in the assay with HCC-2998 colon, 101%; in the assay on KM12 colon, 103%.

In the case of `OC1CCCN(Cc2ccccc2)C1` (stereo unspecified), the growth is 90.5% in the assay with RPMI-8226 leukemia; 105% with OVCAR-8 ovarian; 108% in the assay on OVCAR-5 ovarian; 129% in the assay with OVCAR-4 ovarian; 99.7% in the assay on SK-OV-3 ovarian; 112% in the assay with IGROV1 ovarian. Further, the growth in the assay on OVCAR-3 ovarian was 113%; in the assay on HS 578T breast, 118%; in the assay with NCI/ADR-RES ovarian, 101%; in the assay with T-47D breast it was 94.9%; in the assay with BT-549 breast, 112%; in the assay on MDA-MB-435 melanoma, 107%. For the same compound, the growth with SW-620 colon was 107%; in the assay with MCF7 breast (10 µM unless noted) it was 102%; in the assay with HCC-2998 colon it was 116%; with KM12 colon it was 107%.

`COc1ccc(/C=N/NC(N)=S)cc1`: the growth in the assay with RPMI-8226 leukemia was 88.9%; in the assay with OVCAR-8 ovarian, 100%; with OVCAR-5 ovarian, 93.7%; with OVCAR-4 ovarian, 89.8%; in the assay with SK-OV-3 ovarian, 106%; in the assay on IGROV1 ovarian it was 76.9%. Further, the growth with OVCAR-3 ovarian is 111%; in the assay on HS 578T breast it was 101%; in the assay on NCI/ADR-RES ovarian, 96.7%; in the assay with T-47D breast, 85.6%; with BT-549 breast, 104%; with MDA-MB-435 melanoma it was 100%. Besides, the growth with SW-620 colon was 125%; with MCF7 breast (10 µM unless noted), 103%; in the assay with HCC-2998 colon, 90.7%; with KM12 colon, 119%.

In the case of `CCOC(=O)C(N)Cc1cc(I)c(O)c(I)c1` (stereo unspecified), the growth was 96.4% and 107% with RPMI-8226 leukemia; 110% and 104% in the assay with OVCAR-8 ovarian; 109% and 107% in the assay with OVCAR-5 ovarian; 108% and 107% in the assay on OVCAR-4 ovarian; 107% and 96.6% in the assay with SK-OV-3 ovarian; 115% and 104% in the assay with IGROV1 ovarian. For the same compound, the growth with OVCAR-3 ovarian was 113% and 102%; in the assay with HS 578T breast it was 107%; with NCI/ADR-RES ovarian, 98.8% and 101%; in the assay with T-47D breast, 105% and 111%; in the assay with BT-549 breast it was 109% and 98.5%; in the assay on MDA-MB-435 melanoma it was 105% and 114%. Moreover, the growth is 104% in the assay on SW-620 colon; 107% and 103% in the assay on MCF7 breast (10 µM unless noted); 110% and 95.3% in the assay with HCT-116 colon; 104% and 96.6% in the assay on HCC-2998 colon; 107% in the assay with KM12 colon.

For `O=[N+]([O-])c1cccc(N=Cc2ccccc2)c1`, the growth in the assay on RPMI-8226 leukemia is 101%; in the assay on OVCAR-8 ovarian it was 93.1%; in the assay with OVCAR-5 ovarian, 107%; in the assay with OVCAR-4 ovarian it was 111%; in the assay with SK-OV-3 ovarian it was 106%; in the assay with IGROV1 ovarian, 114%. Further, the growth in the assay on OVCAR-3 ovarian was 122%; in the assay with HS 578T breast, 110%; in the assay on NCI/ADR-RES ovarian, 108%; with T-47D breast, 103%; in the assay on BT-549 breast, 101%; with MDA-MB-435 melanoma, 109%. For the same compound, the growth in the assay with SW-620 colon is 117%; in the assay with MCF7 breast (10 µM unless noted) it was 102%; with HCT-116 colon, 103%; in the assay on HCC-2998 colon it was 103%; in the assay with KM12 colon, 112%.

Values taken from PubChem BioAssay (NCI).
